Measurements from PubChem BioAssay AID1159580 (chemical genetic matrix, 2015).
The campaign covered roughly 5,500 compounds. About 2,000 (36%) were called active. Inconclusive results (about 18%) are left out. No stated cut-off is given here; in the data, active means normalized growth mostly below about 0.91 (no sharp cut-off); inconclusive means no clear call, values can overlap the other calls; inactive means mostly above about 0.92. Some of the results follow.

Assay: chemical genetic growth profiling, strain panel (AID 1159580);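 further: tested at 20 µM; growth read once vehicle control cultures reached saturation at 30 °C; 1 = growth at the plate median or of vehicle wells; lower values mean less growth of the strain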
Conditions: growth OD

Measured: normalized growth

CC(C)CCCC(C)C1CCC2C3CC[C@H]4C[C@@H](O)CC[C@]4(C)C3CC[C@]12C (stereo not given in full)
inactive: S. cerevisiae deletion strains, locus YAL013W, strain DEP1, hits give low values 1 | S. cerevisiae deletion strains, locus YBR021W, strain FUR4, hits give low values 1 | S. cerevisiae deletion strains, locus YBR229C, strain ROT2, hits give low values 1.01 | S. cerevisiae deletion strains, locus YCL029C, strain bik1, hits give low values 1.03 | S. cerevisiae deletion strains, locus YDL035C, strain GPR1, hits give low values 1 | S. cerevisiae deletion strains, locus YDL074C, strain BRE1, hits give low values 1.02 | S. cerevisiae deletion strains, locus YDL101C, strain DUN1, hits give low values 1.01 | S. cerevisiae deletion strains, locus YDL185W, strain tfp1, hits give low values 1.01 | S. cerevisiae deletion strains, locus YDL192W, strain arf1, hits give low values 1.01 | S. cerevisiae deletion strains, locus YDR101C, strain arx1, hits give low values 1.04 | S. cerevisiae deletion strains, locus YDR162C, strain NBP2, hits give low values 0.987 | S. cerevisiae deletion strains, locus YDR318W, strain mcm21, hits give low values 0.984 | S. cerevisiae deletion strains, locus YDR388W, hits give low values 0.997 | S. cerevisiae deletion strains, locus YDR502C, strain sam2, hits give low values 1.03 | S. cerevisiae deletion strains, locus YEL061C, strain CIN8, hits give low values 0.995 | S. cerevisiae deletion strains, locus YER110C, hits give low values 1 | S. cerevisiae deletion strains, locus YER155C, strain BEM2, hits give low values 0.997 | S. cerevisiae deletion strains, locus YER167W, strain BCK2, hits give low values 0.997 | S. cerevisiae deletion strains, locus YGL078C, strain dbp3, hits give low values 1.02 | S. cerevisiae deletion strains, locus YGL086W, strain mad1, hits give low values 1.03 | S. cerevisiae deletion strains, locus YGL248W, strain PDE1, hits give low values 1 | S. cerevisiae deletion strains, locus YGR135W, strain pre9, hits give low values 0.99 | S. cerevisiae deletion strains, locus YGR229C, strain SMI1, hits give low values 1 | S. cerevisiae deletion strains, locus YGR252W, strain gcn5, hits give low values 0.96 | S. cerevisiae deletion strains, locus YHR030C, strain SLT2, hits give low values 0.996 | S. cerevisiae deletion strains, locus YHR079C, strain IRE1 (second series), hits give low values 0.995 | S. cerevisiae deletion strains, locus YHR094C, strain hxt1, hits give low values 0.995 | S. cerevisiae deletion strains, locus YHR129C, strain ARP1, hits give low values 1.01 | S. cerevisiae deletion strains, locus YHR200W, strain rpn10, hits give low values 1.01 | S. cerevisiae deletion strains, locus YIL066C, strain RNR3, hits give low values 1 | S. cerevisiae deletion strains, locus YIL073C, strain SPO22, hits give low values 1.02 | S. cerevisiae deletion strains, locus YIL125W, strain kgd1, hits give low values 1.01 | S. cerevisiae deletion strains, locus YIR030C, strain dcg1, hits give low values 1 | S. cerevisiae deletion strains, locus YJL095W, strain BCK1, hits give low values 0.997 | S. cerevisiae deletion strains, locus YJL134W, strain LCB3, hits give low values 1.01 | S. cerevisiae deletion strains, locus YJL168C, strain set2, hits give low values 1 | S. cerevisiae deletion strains, locus YJL187C, strain SWE1 (second series), hits give low values 1.01 | S. cerevisiae deletion strains, locus YJR043C, strain POL32, hits give low values 0.988 | S. cerevisiae deletion strains, locus YKL009W, strain mrt4, hits give low values 0.997 | S. cerevisiae deletion strains, locus YKL068W, hits give low values 0.999 | S. cerevisiae deletion strains, locus YKL085W, strain MDH1 (second series), hits give low values 0.994 | S. cerevisiae deletion strains, locus YKL085W, strain MDH1, hits give low values 0.994 | S. cerevisiae deletion strains, locus YKL190W, strain CNB1, hits give low values 0.994 | S. cerevisiae deletion strains, locus YKR001C, strain vps1, hits give low values 1.01 | S. cerevisiae deletion strains, locus YLR039C, strain RIC1, hits give low values 1.05 | S. cerevisiae deletion strains, locus YLR058C, strain SHM2, hits give low values 0.987 | S. cerevisiae deletion strains, locus YLR102C, strain apc9, hits give low values 1.01 | S. cerevisiae deletion strains, locus YLR262C, strain YPT6, hits give low values 1.08 | S. cerevisiae deletion strains, locus YLR268W, strain sec22, hits give low values 1.04 | S. cerevisiae deletion strains, locus YLR330W, strain CHS5, hits give low values 0.989 | S. cerevisiae deletion strains, locus YLR342W, strain FKS1 (second series), hits give low values 1.01 | S. cerevisiae deletion strains, locus YLR371W, strain rom2, hits give low values 1 | S. cerevisiae deletion strains, locus YLR418C, strain cdc73, hits give low values 1.01 | S. cerevisiae deletion strains, locus YML016C, strain PPZ1, hits give low values 1.01 | S. cerevisiae deletion strains, locus YML032C, strain rad52, hits give low values 0.975 | S. cerevisiae deletion strains, locus YML124C, strain tub3, hits give low values 0.996 | S. cerevisiae deletion strains, locus YMR078C, strain ctf18, hits give low values 1 | S. cerevisiae deletion strains, locus YMR223W, strain ubp8, hits give low values 0.989 | S. cerevisiae deletion strains, locus YMR263W, strain SAP30, hits give low values 0.999 | S. cerevisiae deletion strains, locus YMR307W, strain GAS1, hits give low values 1.06 | S. cerevisiae deletion strains, locus YNL067W, strain RPL9B, hits give low values 1.01 | S. cerevisiae deletion strains, locus YNL128W, strain TEP1, hits give low values 0.972 | S. cerevisiae deletion strains, locus YNL233W, strain BNI4, hits give low values 1.01 | S. cerevisiae deletion strains, locus YNL250W, strain rad50, hits give low values 0.997 | S. cerevisiae deletion strains, locus YNL271C, strain bni1, hits give low values 1.01 | S. cerevisiae deletion strains, locus YNL298W, strain CLA4, hits give low values 1 | S. cerevisiae deletion strains, locus YNL307C, strain MCK1, hits give low values 1.01 | S. cerevisiae deletion strains, locus YNL322C, strain KRE1, hits give low values 0.998 | S. cerevisiae deletion strains, locus YNR052C, strain pop2, hits give low values 0.996 | S. cerevisiae deletion strains, locus YOL012C, strain htz1 1.64 | S. cerevisiae deletion strains, locus YOL147C, strain pex11, hits give low values 1 | S. cerevisiae deletion strains, locus YOR061W, strain CKA2, hits give low values 0.997 | S. cerevisiae deletion strains, locus YOR069W, strain VPS5, hits give low values 1 | S. cerevisiae deletion strains, locus YOR136W, strain idh2, hits give low values 1.01 | S. cerevisiae deletion strains, locus YOR144C, strain elg1, hits give low values 1 | S. cerevisiae deletion strains, locus YOR184W, strain ser1, hits give low values 1.03 | S. cerevisiae deletion strains, locus YOR316C, strain cot1, hits give low values 1 | S. cerevisiae deletion strains, locus YPL055C, strain LGE1, hits give low values 0.992 | S. cerevisiae deletion strains, locus YPL241C, strain CIN2, hits give low values 0.99 | S. cerevisiae deletion strains, locus YPR119W, strain clb2, hits give low values 0.998 | S. cerevisiae deletion strains, locus YPR141C, strain kar3, hits give low values 1 | S. cerevisiae deletion strains, locus YPR163C, strain tif3, hits give low values 1 | S. cerevisiae deletion strains, locus YPR167C, strain met16, hits give low values 0.994 | S. cerevisiae deletion strains, strain wtn01, hits give low values 1.04 | S. cerevisiae strains, strain wild type, hits give low values 0.976
